# Measurements from the supplement of paper PMC9262897, “Low-cost anti-mycobacterial drug discovery using engineered E. coli” (Nature Communications, 2022).
# Where a name gives a salt, the structure may show the parent alone. ± gives the standard deviation of the averaged measurements.
# What was measured:
# Test in all cases: growth (OD600 after 10 h); higher = more growth (less inhibition)
# [1] = test system: E. coli TESEC Alr+ wild-type control; conditions: compound 0.1 mM; raw OD600 reference: median of DMSO wells 0.241, cell-free background 0.041
# Method: (§1)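 TESEC Mtb Alr E. coli, or the Alr+ wild-type control, in 384-well plates with Prestwick library compounds at 0.1 mM and 1% DMSO, across arabinose induction levels of 1E3 to 1E7 nM. Growth is read as OD600 after 10 h at 37 °C in triplicate biological replicates.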
# [2] = test system: E. coli TESEC Mtb Alr; conditions: compound 0.1 mM
# Method: as §1
# [3] = test system: E. coli TESEC Mtb Asd; conditions: compound 0.1 mM
# Method: (§2)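 TESEC E. coli strains in which the native enzyme is deleted and replaced by arabinose-inducible Mtb Asd, DapB, CysH or TrpD, each grown in its selective medium. Strains were screened against the Prestwick library at 0.1 mM and 1% DMSO in 384-well format at low and high arabinose induction. Growth is read as OD600 after 10 h in triplicate.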
# [4] = test system: E. coli TESEC Mtb DapB; conditions: compound 0.1 mM
# Method: as §2
# [5] = test system: E. coli TESEC Alr+ wild-type control; conditions: compound 0.1 mM; raw OD600 reference: median of DMSO wells 0.49, cell-free background 0.052
# Method: (§3)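 TESEC Mtb Alr E. coli (ΔaraC ΔtolC ΔentC Δalr ΔdadX, arabinose-inducible Mtb Alr) or the Alr+ wild-type control strain, grown in defined M9-fructose medium without D-alanine in 96-well plates with Prestwick library compounds at 0.1 mM and 1% DMSO. Low Alr induction is 0.1 µM arabinose and high induction is 10 mM arabinose.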
# [6] = test system: E. coli TESEC Mtb Alr; conditions: compound 0.1 mM; remark: listed apart in the source
# Method: as §3
# [7] = arabinose 1000 nM, raw OD600 reference: median of DMSO wells 0.294, cell-free background 0.041
# [8] = arabinose 10000 nM, raw OD600 reference: median of DMSO wells 0.264, cell-free background 0.041
# [9] = arabinose 100000 nM, raw OD600 reference: median of DMSO wells 0.201, cell-free background 0.041
# [10] = arabinose 1000000 nM, raw OD600 reference: median of DMSO wells 0.193, cell-free background 0.041
# [11] = arabinose 10000000 nM, raw OD600 reference: median of DMSO wells 0.146, cell-free background 0.041
# [12] = arabinose induction (level): High, raw OD600 reference: median of DMSO wells 0.331, cell-free background 0.041
# [13] = arabinose induction (level): Low, raw OD600 reference: median of DMSO wells 0.417, cell-free background 0.041
# [14] = arabinose induction (level): High, raw OD600 reference: median of DMSO wells […], cell-free background 0.041
# [15] = arabinose induction (level): Low, raw OD600 reference: median of DMSO wells 0.227, cell-free background 0.041
# [16] = arabinose 100 nM, raw OD600 reference: median of DMSO wells 0.413, cell-free background 0.052
# [17] = arabinose 10000000 nM, raw OD600 reference: median of DMSO wells […], cell-free background 0.052
SMILES,growth [1],"growth [2, 7]","growth [2, 8]","growth [2, 9]","growth [2, 10]","growth [2, 11]","growth [3, 12]","growth [3, 13]","growth [4, 14]","growth [4, 15]",growth [5],"growth [6, 16]","growth [6, 17]"
Nc1c(Br)cc(Br)cc1CN[C@H]1CC[C@H](O)CC1 [Ambroxol hydrochloride],0.202 ± 0.0077,0.256 ± 0.014,0.283 ± 0.0086,0.18 ± 0.031,0.1617 ± 0.0016,0.149 ± 0.0085,0.168 ± 0.021,0.318 ± 0.06,0.204 ± 0.015,0.221 ± 0.029,0.626 ± 0.055,0.406 ± 0.0096,0.312 ± 0.015
Cc1ccccc1OCC(O)CO (stereo not given) [Mephenesin],0.258 ± 0.0026,0.286 ± 0.0091,0.261 ± 0.016,0.209 ± 0.016,0.184 ± 0.0048,0.14 ± 0.0045,0.416 ± 0.023,0.45 ± 0.025,0.197 ± 0.0078,0.239 ± 0.02,0.494 ± 0.1,0.413 ± 0.0097,0.373 ± 0.0043
O=C1C(CC[S+]([O-])c2ccccc2)C(=O)N(c2ccccc2)N1c1ccccc1 (stereo not given) [Sulfinpyrazone],0.167 ± 0.0026,0.244 ± 0.0079,0.241 ± 0.006,0.17 ± 0.01,0.151 ± 0.0048,0.146 ± 0.0031,0.26 ± 0.063,0.316 ± 0.087,0.182 ± 0.0043,0.203 ± 0.023,0.542 ± 0.093,0.38 ± 0.0087,0.33 ± 0.011
CN(C)c1nc(N(C)C)nc(N(C)C)n1 [Altretamine],0.251 ± 0.0091,0.315 ± 0.018,0.254 ± 0.0079,0.209 ± 0.0047,0.176 ± 0.008,0.163 ± 0.009,0.475 ± 0.017,0.436 ± 0.037,0.217 ± 0.015,0.267 ± 0.019,0.618 ± 0.023,0.404 ± 0.017,0.317 ± 0.02
CN1CCC(=C2c3ccccc3CC(=O)c3sccc32)CC1 [Ketotifen fumarate],0.196 ± 0.0062,0.254 ± 0.0091,0.246 ± 0.01,0.206 ± 0.032,0.131 ± 0.0024,0.143 ± 0.0042,0.198 ± 0.036,0.39 ± 0.042,0.239 ± 0.043,0.217 ± 0.02,0.54 ± 0.048,0.405 ± 0.0086,0.303 ± 0.017
CN1CCCC(n2nc(Cc3ccc(Cl)cc3)c3ccccc3c2=O)CC1 (stereo not given) [Azelastine HCl],0.16 ± 0.0036,0.19 ± 0.011,0.172 ± 0.0055,0.193 ± 0.0073,0.105 ± 0.0015,0.1635 ± 0.00076,0.157 ± 0.025,0.241 ± 0.056,0.169 ± 0.0087,0.191 ± 0.011,0.472 ± 0.021,0.409 ± 0.0069,0.312 ± 0.019
COc1ccc(OC)c(C(O)CNC(=O)CN)c1 (stereo not given) [Midodrine hydrochloride],0.243 ± 0.0087,0.291 ± 0.0075,0.281 ± 0.0091,0.204 ± 0.02,0.186 ± 0.0048,0.141 ± 0.0067,0.4 ± 0.017,0.505 ± 0.02,0.188 ± 0.0075,0.25 ± 0.046,0.482 ± 0.043,0.424 ± 0.0079,0.341 ± 0.008
CC(C)(C)NC[C@H](O)COc1nsnc1N1CCOCC1 [Timolol maleate salt],0.2306 ± 0.00072,0.306 ± 0.0088,0.252 ± 0.0061,0.198 ± 0.0053,0.172 ± 0.0044,0.151 ± 0.006,0.451 ± 0.021,0.432 ± 0.019,0.206 ± 0.016,0.258 ± 0.018,0.51 ± 0.069,0.401 ± 0.015,0.32 ± 0.021
CC(=O)c1ccc2c(c1)N(CCCN1CCC(CCO)CC1)c1ccccc1S2 [Piperacetazine],0.161 ± 0.0078,0.183 ± 0.0095,0.276 ± 0.015,0.222 ± 0.0061,0.115 ± 0.0049,0.133 ± 0.0052,0.175 ± 0.0042,0.222 ± 0.015,0.203 ± 0.016,0.243 ± 0.023,0.405 ± 0.0056,0.3984 ± 0.0027,0.27 ± 0.039
CCCCNC(=O)NS(=O)(=O)c1ccc(C)cc1 [Tolbutamide],0.253 ± 0.0049,0.295 ± 0.005,0.243 ± 0.0065,0.191 ± 0.018,0.16 ± 0.006,0.136 ± 0.0022,0.222 ± 0.016,0.405 ± 0.074,0.187 ± 0.021,0.186 ± 0.012,0.521 ± 0.12,0.409 ± 0.006,0.352 ± 0.021
CC1(C)[C@H](C(=O)O)N2C(=O)C[C@H]2S1(=O)=O [Sulbactam],0.241 ± 0.0052,0.305 ± 0.0083,0.263 ± 0.0075,0.244 ± 0.009,0.202 ± 0.015,0.165 ± 0.01,0.39 ± 0.029,0.438 ± 0.016,0.2 ± 0.006,0.225 ± 0.025,0.533 ± 0.06,0.409 ± 0.0061,0.361 ± 0.011
Cc1cc(C)nc(NS(=O)(=O)c2ccc(N)cc2)n1 [Sulfamethazine sodium salt],0.242 ± 0.0082,0.293 ± 0.015,0.252 ± 0.013,0.215 ± 0.016,0.165 ± 0.0038,0.142 ± 0.0032,0.408 ± 0.021,0.449 ± 0.042,0.191 ± 0.0082,0.269 ± 0.022,0.482 ± 0.088,0.413 ± 0.012,0.335 ± 0.0075
CN(Cc1ccc(C(C)(C)C)cc1)Cc1cccc2ccccc12 [Butenafine Hydrochloride],0.182 ± 0.0021,0.177 ± 0.0088,0.2 ± 0.0095,0.147 ± 0.0047,0.0789 ± 0.0012,0.116 ± 0.0035,0.204 ± 0.012,0.182 ± 0.019,0.15 ± 0.019,0.169 ± 0.02,0.399 ± 0.012,0.312 ± 0.013,0.11 ± 0.0097
COc1cc(C(=O)NC2CCCNC2)cc(OC)c1OC (stereo not given) [Troxipide],0.225 ± 0.0045,0.286 ± 0.012,0.255 ± 0.0049,0.205 ± 0.016,0.191 ± 0.02,0.134 ± 0.0027,0.353 ± 0.075,0.427 ± 0.057,0.19 ± 0.012,0.216 ± 0.0046,0.504 ± 0.1,0.402 ± 0.014,0.359 ± 0.038
NCCc1ccc(O)c(O)c1 [Dopamine hydrochloride],0.1987 ± 0.0012,0.27 ± 0.012,0.274 ± 0.0041,0.201 ± 0.021,0.197 ± 0.022,0.144 ± 0.009,0.335 ± 0.051,0.281 ± 0.036,0.174 ± 0.0035,0.202 ± 0.032,0.624 ± 0.051,0.4196 ± 0.0037,0.333 ± 0.0035
